Our source for the inhibition values is PubChem BioAssay AID488890 (Southern Research Specialized Biocontainment Screening …, 2010).

The whole screen tested about 320,000 compounds, of which about 1,300 (0.41%) were called active. Roughly 3% stayed inconclusive and do not appear here. The rule behind the calls is not given here. These entries were drawn from the full list. Entries with a potency or affinity are not part of this list.

A short description of the experiment: growth inhibition of non-replicating M. tuberculosis (AID 488890).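 Note: plate controls were DMSO cells for no effect and high antibiotic wells for full effect.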 The conditions noted are these: Mycobacterium tuberculosis non-replicating, at 25 µM, stronger effect = higher value.
Consider `Cc1ccc(S(=O)(=O)CCC(=O)Oc2ccc3c(C)cc(=O)oc3c2)cc1`, for which the inhibition amounted to 6.87%. `CC(C)CNC(=O)N1c2ccccc2Sc2ccccc21`: the inhibition was 30.4%.

As to `N=c1c(S(=O)(=O)c2ccc(Cl)cc2)cc2c(=O)n3ccccc3nc2n1CCc1ccccc1`, the inhibition amounted to 16.6%. Regarding `Cc1ccc(C)c(OCCCN2CCCC2)c1`, the inhibition was -3.13%.

As for `Brc1ccc(/C=N/Nc2nc3ccccc3o2)cc1`, the inhibition came to 0.82%. Consider `Oc1ccc(/C=N/Nc2ncc(Br)cn2)c(O)c1`, for which the inhibition is 57.8%. Regarding `Fc1ccccc1/C=N/Nc1nc2ccccc2o1`, the inhibition came out at 14.1%. In the case of `Oc1ccc(Br)cc1/C=N/Nc1ncc(-c2ccccc2)cn1` it was 1.56%. With `Clc1cc(Cl)cc(NC2=NCCS2)c1`, the inhibition worked out at 5.95%. In the case of `COc1ccc(S(=O)(=O)n2oc(=O)cc2-c2ccccc2)cc1OC` it was -6.84%; in that of `Cc1occc1C(=O)NC1CCCc2ccccc21` (configuration not stated), 3.75%; in that of `Cc1ccc(NC(=O)COc2ncnc3sccc23)cc1S(=O)(=O)N(C)C`, 7.74%. The same measure for `Cc1c(C#N)c2ccccc2n1C`: -15.1%; for `NC(=O)C1CC(=O)N(c2ccc(OCc3ccccc3Cl)cc2)C1` (configuration not stated): 58.3%; for `COC(=O)C1CC(=O)N(c2ccc(C)cc2)C1` (configuration not stated): 24.5%. For the compound `O=C(O)C1CC(=O)N(c2ccc(OCc3ccccc3Cl)cc2)C1` (configuration not stated), the inhibition was 31.4%. As for `O=C(OCc1ccccc1Cl)C1CC(=O)N(Cc2ccco2)C1` (configuration not stated), the inhibition is 12.3%.

On to `COc1ccc(N2CC(C(=O)OCC(=O)c3ccc(C)cc3)CC2=O)cc1` (configuration not stated), for which the inhibition came to 23.6%. The same measure for `COc1cccc(COC(=O)C2CC(=O)N(Cc3ccc(C)cc3)C2)c1OC` (configuration not stated): 76.5%; for `O=C1N(Cc2cccnc2)C[C@@H]2C[C@@H](c3cccc(OCc4ccccc4)c3)N3CCC[C@@]123`: 13.3%. In the case of `O=C(C1CCCN(C2CC(=O)N(c3ccc(Cl)cc3)C2=O)C1)N1CCCC1` (configuration not stated) it was 62.9%; in that of `COc1cc(/C=N/NC(=O)c2cc(C)oc2C)cc(OC)c1OC`, 5.12%; in that of `Cc1cc(C(=O)OC(C)C(=O)N2CCc3ccccc32)ccc1[N+](=O)[O-]` (configuration not stated), -2.01%. As for `C=CCc1ccc(OCCCCOc2ccc(C(=O)O)cc2)c(OC)c1`, the inhibition worked out at 65.2%. Regarding `CCOc1ccc(C(=O)OCC(=O)N(Cc2ccccc2)Cc2ccccc2)cc1OC`, the inhibition came out at 6.46%. In the case of `CCN(C(=O)COn1nnc2ccc(S(=O)(=O)N(C)C)cc21)C1CCS(=O)(=O)C1` (configuration not stated) it was -12%; in that of `Cc1ccccc1OC1CCN(C(=O)C2CCC(=O)N(C3CCCC3)C2)CC1` (configuration not stated), -4.05%; in that of `COc1ccnc2c1c(=O)n(Cc1ccc(Cl)cc1Cl)c(=O)n2C`, 7.37%. As to `COc1ccc(OC)c(S(=O)(=O)NCC(=O)O)c1`, the inhibition was -1.93%.

With `C[C@H](CO)N1C[C@H](C)[C@@H](CN(C)S(C)(=O)=O)Oc2ccc(NC(=O)C3CCCCC3)cc2C1=O`, the inhibition was -13.1%.

With `O=c1cc(-c2ccc(O)cc2)oc2cc(O)cc(O)c12`, the inhibition worked out at 20.1%. For `O=c1cc(-c2ccccc2)oc2cc(O)cc(O)c12`, the inhibition is 9.39%.

A word on the inhibition: it is the drop in the measured response relative to a control, in per cent.
